According to PubChem BioAssay AID1159580 (chemical genetic matrix, 2015):
“And” between values parts separate entries of the source, which are not always exact repeats. Equal entries are not always repeated. Among all 5,500 compounds or so, about 2,000 (36%) were called active. Roughly 18% stayed inconclusive and do not appear here. No stated cut-off is given here; in the data, active means normalized growth mostly below about 0.91 (no sharp cut-off); inconclusive means no clear call, values can overlap the other calls; inactive means mostly above about 0.92. Some of the results follow.

Assay: chemical genetic growth profiling, strain panel (AID 1159580);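 further: tested at 20 µM; growth read once vehicle control cultures reached saturation at 30 °C; 1 = growth at the plate median or of vehicle wells; lower values mean less growth of the strain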
Conditions: S. cerevisiae deletion strains, growth OD

Measured: normalized growth

OC/C=C/c1ccc(O)c(O)c1
inactive: locus YAL013W, strain DEP1, hits give low values 0.995 | locus YAL021C, strain ccr4, hits give low values 0.977 | locus YAL026C, strain drs2, hits give low values 1 | locus YAL030W, strain snc1, hits give low values 0.995 | locus YBL061C, strain skt5, hits give low values 0.996 | locus YBR009C, strain hhf1, hits give low values 0.994 | locus YBR021W, strain FUR4, hits give low values 1.03 | locus YBR023C, strain chs3, hits give low values 0.995 | locus YBR171W, strain sec66, hits give low values 1.01 | locus YBR229C, strain ROT2, hits give low values 1 | locus YBR231C, strain swc5, hits give low values 0.993 | locus YBR279W, strain paf1, hits give low values 0.996 | locus YCL011C, strain gbp2, hits give low values 0.994 | locus YCL016C, strain dcc1, hits give low values 0.995 | locus YCL029C, strain bik1, hits give low values 0.96 | locus YCL061C, strain MRC1, hits give low values 0.996 | locus YCL069W, strain vba3, hits give low values 0.992 | locus YCR088W, strain abp1, hits give low values 1.01 | locus YDL005C, strain med2, hits give low values 0.996 | locus YDL035C, strain GPR1, hits give low values 1.02 | locus YDL040C, strain nat1, hits give low values 0.988 | locus YDL074C, strain BRE1, hits give low values 0.945 | locus YDL101C, strain DUN1, hits give low values 0.991 | locus YDL134C, strain PPH21, hits give low values 1.05 | locus YDL185W, strain tfp1, hits give low values 0.953 | locus YDL192W, strain arf1, hits give low values 0.973 | locus YDR001C, strain nth1, hits give low values 0.994 | locus YDR069C, strain doa4, hits give low values 1.01 | locus YDR101C, strain arx1, hits give low values 0.962 | locus YDR137W, strain rgp1, hits give low values 0.968 | locus YDR159W, strain sac3, hits give low values 0.966 | locus YDR162C, strain NBP2, hits give low values 0.993 | locus YDR195W, strain ref2 0.951 | locus YDR297W, strain sur2, hits give low values 1 | locus YDR318W, strain mcm21, hits give low values 0.984 | locus YDR334W, strain swr1, hits give low values 0.991 | locus YDR335W, strain msn5, hits give low values 0.996 | locus YDR388W, hits give low values 0.98 | locus YDR392W, strain spt3, hits give low values 1.01 | locus YDR502C, strain sam2, hits give low values 0.993 | locus YEL003W, strain gim4, hits give low values 0.997 | locus YEL037C, strain rad23, hits give low values 1 | locus YEL061C, strain CIN8 (second series), hits give low values 0.991 | locus YEL061C, strain CIN8, hits give low values 0.978 | locus YER015W, strain faa2, hits give low values 1 | locus YER016W, strain bim1, hits give low values 0.992 | locus YER110C, hits give low values 0.954 | locus YER111C, strain swi4, hits give low values 1.01 | locus YER155C, strain BEM2 (second series), hits give low values 0.991 | locus YER155C, strain BEM2, hits give low values 0.987 | locus YER167W, strain BCK2, hits give low values 0.978 | locus YFR010W, strain ubp6, hits give low values 0.999 | locus YGL078C, strain dbp3, hits give low values 1.02 | locus YGL086W, strain mad1, hits give low values 0.937 | locus YGL167C, strain pmr1, hits give low values 1 | locus YGL173C, strain kem1, hits give low values 1.01 | locus YGL227W, strain vid30, hits give low values 1.01 | locus YGL240W, strain doc1, hits give low values 1.03 | locus YGL248W, strain PDE1, hits give low values 1.01 | locus YGL253W, strain hxk2, hits give low values 1.01 | locus YGR135W, strain pre9, hits give low values 1 | locus YHR013C, strain ard1, hits give low values 0.976 | locus YHR027C, strain rpn1, hits give low values 0.987 | locus YHR030C, strain SLT2, hits give low values 0.978 and 0.986 | locus YHR079C, strain IRE1 (second series), hits give low values 0.96 | locus YHR079C, strain IRE1, hits give low values 0.996 | locus YHR094C, strain hxt1, hits give low values 0.969 | locus YHR129C, strain ARP1, hits give low values 0.991 | locus YHR142W, strain chs7, hits give low values 1 | locus YHR200W, strain rpn10, hits give low values 0.966 | locus YIL066C, strain RNR3, hits give low values 0.996 | locus YIL073C, strain SPO22, hits give low values 0.912 | locus YIL125W, strain kgd1, hits give low values 0.98 | locus YIR030C, strain dcg1, hits give low values 0.969 | locus YJL092W, strain hpr5, hits give low values 0.995 | locus YJL095W, strain BCK1 (second series), hits give low values 1 | locus YJL095W, strain BCK1, hits give low values 1.02 and 0.999 | locus YJL115W, strain asf1, hits give low values 0.999 | locus YJL129C, strain trk1, hits give low values 0.994 | locus YJL134W, strain LCB3, hits give low values 0.986 | locus YJL154C, strain vps35, hits give low values 0.998 | locus YJL164C, strain tpk1, hits give low values 0.998 | locus YJL166W, strain qcr8, hits give low values 1 | locus YJL168C, strain set2, hits give low values 0.962 | locus YJL187C, strain SWE1 (second series), hits give low values 0.997 | locus YJL187C, strain SWE1, hits give low values 0.992 | locus YJR043C, strain POL32, hits give low values 1.02 | locus YJR066W, strain TOR1, hits give low values 0.946 | locus YJR075W, strain HOC1, hits give low values 0.984 | locus YKL009W, strain mrt4, hits give low values 1.01 | locus YKL068W, hits give low values 0.959 | locus YKL085W, strain MDH1 (second series), hits give low values 0.95 | locus YKL085W, strain MDH1, hits give low values 0.95 | locus YKL160W, strain elf1, hits give low values 1 | locus YKR001C, strain vps1, hits give low values 0.972 | locus YKR026C, strain gcn3, hits give low values 1 | locus YKR091W, strain srl3, hits give low values 1 | locus YLL001W, strain dnm1, hits give low values 0.989 | locus YLL026W, hits give low values 1 | locus YLL041C, strain sdh2, hits give low values 0.999 | locus YLR027C, strain aat2, hits give low values 0.988 | locus YLR039C, strain RIC1, hits give low values 0.938 | locus YLR058C, strain SHM2, hits give low values 0.996 | locus YLR102C, strain apc9, hits give low values 0.961 | locus YLR113W, strain HOG1, hits give low values 0.98 | locus YLR221C, strain rsa3, hits give low values 1 | locus YLR258W, strain gsy2, hits give low values 1.02 | locus YLR262C, strain YPT6 (second series), hits give low values 0.991 | locus YLR262C, strain YPT6, hits give low values 0.942 | locus YLR268W, strain sec22, hits give low values 0.96 | locus YLR320W, strain mms22, hits give low values 1 | locus YLR330W, strain CHS5, hits give low values 0.934 | locus YLR342W, strain FKS1 (second series), hits give low values 1.04 | locus YLR342W, strain FKS1, hits give low values 1.01 | locus YLR357W, strain rsc2, hits give low values 0.988 | locus YLR370C, strain arc18, hits give low values 0.993 | locus YLR384C, strain iki3, hits give low values 0.992 | locus YLR418C, strain cdc73, hits give low values 0.988 | locus YML016C, strain PPZ1, hits give low values 0.992 | locus YML032C, strain rad52, hits give low values 1.01 | locus YML120C, strain ndi1, hits give low values 0.992 | locus YML124C, strain tub3, hits give low values 0.96 | locus YMR058W, strain fet3, hits give low values 1.01 | locus YMR078C, strain ctf18, hits give low values 0.95 | locus YMR125W, strain sto1, hits give low values 0.995 | locus YMR129W, hits give low values 0.997 | locus YMR205C, strain PFK2, hits give low values 0.983 | locus YMR223W, strain ubp8, hits give low values 0.98 | locus YMR231W, strain pep5, hits give low values 0.979 | locus YMR263W, strain SAP30, hits give low values 0.989 | locus YMR307W, strain GAS1, hits give low values 1.09 | locus YNL067W, strain RPL9B, hits give low values 0.997 | locus YNL071W, strain lat1, hits give low values 0.993 | locus YNL128W, strain TEP1, hits give low values 0.966 | locus YNL153C, strain GIM3, hits give low values 0.999 | locus YNL183C, strain NPR1, hits give low values 0.963 | locus YNL209W, strain ssb2, hits give low values 0.991 | locus YNL233W, strain BNI4, hits give low values 0.994 | locus YNL248C, strain rpa49, hits give low values 1 | locus YNL250W, strain rad50, hits give low values 0.909 | locus YNL271C, strain bni1, hits give low values 0.963 | locus YNL298W, strain CLA4, hits give low values 0.991 | locus YNL307C, strain MCK1, hits give low values 0.953 | locus YNL322C, strain KRE1 (second series), hits give low values 1 | locus YNR049C, strain mso1, hits give low values 0.997 | locus YNR052C, strain pop2, hits give low values 0.98 | locus YOL012C, strain htz1 0.905 | locus YOL147C, strain pex11, hits give low values 0.963 | locus YOR001W, strain rrp6, hits give low values 1.01 | locus YOR061W, strain CKA2, hits give low values 0.995 | locus YOR069W, strain VPS5, hits give low values 0.986 | locus YOR070C, strain gyp1, hits give low values 0.985 | locus YOR080W, strain dia2, hits give low values 0.994 | locus YOR083W, strain WHI5, hits give low values 1 | locus YOR106W, strain vam3, hits give low values 1.01 | locus YOR136W, strain idh2, hits give low values 0.953 | locus YOR144C, strain elg1, hits give low values 0.971 | locus YOR184W, strain ser1, hits give low values 1.02 | locus YOR231W, strain MKK1, hits give low values 1 | locus YOR265W, strain rbl2, hits give low values 0.989 | locus YOR270C, strain vph1, hits give low values 0.994 | locus YOR290C, strain snf2, hits give low values 1.02 | locus YOR316C, strain cot1, hits give low values 0.957 | locus YPL051W, strain arl3, hits give low values 1.05 | locus YPL055C, strain LGE1, hits give low values 1 | locus YPL078C, strain atp4, hits give low values 0.994 | locus YPL106C, strain sse1, hits give low values 0.988 | locus YPL240C, strain hsp82, hits give low values 0.995 | locus YPL241C, strain CIN2, hits give low values 0.988 | locus YPL256C, strain CLN2, hits give low values 0.956 | locus YPR119W, strain clb2, hits give low values 0.946 | locus YPR141C, strain kar3, hits give low values 0.938 | locus YPR163C, strain tif3, hits give low values 0.973 | locus YPR167C, strain met16, hits give low values 0.967 | strain wtn01, hits give low values 0.949
active: locus YGR252W, strain gcn5, hits give low values 1.24 [resistant] | locus YLR371W, strain rom2, hits give low values 0.86
